We go through 40 molecules from PubChem BioAssay (EPA / NIEHS).

Activity calls are given as the source filed them. The calls were made as follows: active = hit-call score of the fitted dose curve at least 0.9, where 1 is the maximum; inactive = score below 0.9.

Read-out in this experiment: Matrix Metallopeptidase 1 (MMP1), MMP1 (gene 4312)
The experiment is described as follows: BSK_hDFCGF_MMP1: BioMAP Diversity Plus: hDFCGF Assay for Matrix Metallopeptidase 1 (MMP1) Biomarker Activity (AID 2283064). The following applies: primary human foreskin fibroblasts; actives raise or lower the signal. As for the experimental part: BSK_hDFCGF is a cell-based, multiplexed-readout assay that uses foreskin fibroblast, a human skin primary cell, with measurements taken at 24 hours after chemical dosing in a 96-well plate.BSK_hDFCGF_MMP1 is an assay component measured in the BSK_hDFCGF assay. It measures MMP-1 antibody related to regulation of gene expression using ELISA technology.Data from the assay component BSK_hDFCGF_MMP1 was analyzed into 1 assay endpoint. This assay endpoint, BSK_hDFCGF_MMP1, was analyzed with bidirectional fitting relative to DMSO as the negative control and baseline of activity. Using a type of binding reporter, gain or loss-of-signal activity can be used to understand changes in the signaling as they relate to the gene MMP1. Furthermore, this assay endpoint can be referred to as a primary readout, because this assay has produced multiple assay endpoints where this one serves a signaling function. To generalize the intended target to other relatable targets, this assay endpoint is annotated to the protease intended target family, where the subfamily is matrix metalloproteinase.
The levels of cell surface (or secreted, indicated by the prefix "s") biomarker endpoints were measured by ELISA. Overt cytotoxicity to cells in confluent adherent cultures (all systems other than the BT system) was assessed by measuring total protein levels using sulforhodamine B (SRB) staining in parallel cultures at the time of biomarker measurements, indicated as SRB endpoints. For proliferation assays for adherent cell types, individual cell types are cultured at sub-confluence and relative cell numbers quantified by SRB staining at time points optimized for each system (48 h: 3C and CASM3C systems; 72 h: BT and HDF3CGF systems; 96 h: SAg system). SRB was performed by staining cells with 0.1% SRB after fixation with 10% TCA and reading wells at 560 nm.Viability and proliferation of PBMC (T cells) was quantified by Alamar Blue reduction for the SAg and BT systems. For PBMC viability (referred to as PBMC Cytotoxicity within the assay endpoint names), cells were plated (75,000/well in a 96-well plate) and then chemical samples added for 1 h before addition of activators, SEB and TSST-1 (20 ng/mL final concentration each). Cells were incubated for 90 h. Then, Alamar Blue (20 uL/well) (Invitrogen, Cat DAL1100) was added for 6 h, and the plates were read with a fluorescence microplate reader at 546/580 nm (excitation/emission). For PBMC proliferation, cells were plated and activated as above but incubated for only 16 h prior to addition of Alamar Blue. Plates were read after 6 h.
With `O=C(Cc1ccccc1)OCCc1ccccc1`, the result was inactive.

Usually AC50 stands for the midpoint of the concentration-response curve, whichever way the signal moves. For the molecule `O=C1C=CC(=O)c2ccccc21`, the AC50 was 1.98 µM (active).

`CCOP(=O)(OCC)SCCSCC`: the outcome was inactive.

With `Oc1c(Cl)cc(Cl)cc1Cl`, the result was inactive.

On to `C=CC(Cl)CCl` (stereo not given), for which the outcome was inactive.

For the molecule `Cc1ccc2nc3sc(=O)sc3nc2c1`, the result was inactive.

With `CC(C)(C)c1cc([N+](=O)[O-])cc(C(C)(C)C)c1O`, the outcome was inactive.

On to `[Cl][Sn]([c]1ccccc1)([c]1ccccc1)[c]1ccccc1`, for which the AC50 was 0.103 µM (active).

As for `O=C(O)C1(c2ccc3c(c2)OC[C@H](Cc2ccc(-c4ccccc4)cc2)[C@H]3O)CCCC1`, the AC50 is 7.46 µM (active).

In the case of `O=S(=O)(C(Cl)(Cl)Cl)C(Cl)(Cl)Cl`, the AC50 is 2.8 µM (active).

For the molecule `O=c1oc2ccccc2c(O)c1C(CC(O)c1ccc(-c2ccc(Br)cc2)cc1)c1ccccc1` (stereo not given), the AC50 was 6.12 µM (active).

`CCN(CC)C(=O)C(Cl)=C(C)OP(=O)(OC)OC`: the result was inactive.

Regarding `Cc1cc(Cl)ccc1OC(C)C(=O)O` (stereo not given), the result was inactive.

With `N#CCCC(Br)(C#N)CBr` (stereo not given), the AC50 is 11.8 µM (active).

Take `CC(C=O)Cc1ccc2c(c1)OCO2` (stereo not given): the outcome was inactive.

For the molecule `Cc1ccccc1OP(=O)(Oc1ccccc1)Oc1ccccc1`, the AC50 is 27.4 µM (active).

Consider `Oc1ccc(Cc2ccc(O)cc2)cc1`, for which the outcome was inactive.

Turning to `Cc1cc(C(C)(C)c2ccc(O)c(C)c2)ccc1O`, the result was inactive.

On to `O=S(=O)(c1ccc(Cl)cc1)c1cc(Cl)c(Cl)cc1Cl`, for which the result was inactive.

As to `COc1ccccc1N`, the outcome was inactive.

For `CC(C)(COCC1CO1)COCC1CO1` (stereo not given), the result was inactive.

In the case of `CC(C)(C)c1ccccc1O`, the result was inactive.

On to `Cc1ccccc1OP(=O)(Oc1ccccc1C)Oc1ccccc1C`, for which the AC50 was 12.7 µM (active).

`OCCN(CCO)CCO`: the outcome was inactive.

With `Cc1cc(C)cc(C)c1`, the result was inactive.

For the molecule `C#CCOC(=O)/C=C(C)/C=C/CC(C)CCCC(C)C` (stereo not given), the result was inactive.

For `CCOP(=S)(OCC)SCS(=O)(=O)C(C)(C)C`, the result was inactive.

Take `CCOC(=O)CC(=O)CCl`: the result was inactive.

Turning to `CCOC(=O)C(SP(=S)(OC)OC)c1ccccc1` (stereo not given), the outcome was inactive.

Turning to `Oc1cccc(-c2ccccc2)c1`, the outcome was inactive.

As for `CCCCOC(=O)COC(=O)c1ccccc1C(=O)OCCCC`, the outcome was inactive.

For the molecule `CCOP(=O)(OCC)OC(=CCl)c1ccc(Cl)cc1Cl`, the AC50 was 31.5 µM (active).

Regarding `C[C@]12CC[C@@H](O)C[C@@H]1CC[C@@H]1[C@@H]2CC[C@]2(C)C(=O)CC[C@@H]12`, the result was inactive.

Regarding `Nc1c(Oc2ccccc2)cc(O)c2c1C(=O)c1ccccc1C2=O`, the outcome was inactive.

For `CCC(C)(C#N)N=NC(C)(C#N)CC` (stereo not given), the outcome was inactive.

In the case of `O=[N+]([O-])c1ccc(Nc2ccccc2)cc1`, the outcome was inactive.

With `O=[N+]([O-])c1cccc2ccccc12`, the result was inactive.

Turning to `CC(C)=CC1C(C(=O)OCc2cccc(Oc3ccccc3)c2)C1(C)C` (stereo not given), the result was inactive.

Turning to `CC(C)O.CC(C)O.OCCN(CCO)CCO.OCCN(CCO)CCO.[Ti]`, the AC50 is 24.8 µM (active).

As to `c1ccc2sc(SNC3CCCCC3)nc2c1`, the outcome was inactive.
